# Measured values from the supplement of paper PMC12645437, “Orthogonal IMiD-Degron Pairs Induce Selective Protein Degradation in Cells” (ACS Chemical Biology, 2025).
# In all, about 8,300 sequences were measured (“log2 fold change of degron read counts, EGFP-low vs EGFP+ sorted cells (limma voom), compound-induced degradation”: median about -1.1, highest 2% from about 3.2 on). This is one part of a sample in which the highest values are shown more often than they occur.
# T1: CRBN, Q96SW2
# T1 chain: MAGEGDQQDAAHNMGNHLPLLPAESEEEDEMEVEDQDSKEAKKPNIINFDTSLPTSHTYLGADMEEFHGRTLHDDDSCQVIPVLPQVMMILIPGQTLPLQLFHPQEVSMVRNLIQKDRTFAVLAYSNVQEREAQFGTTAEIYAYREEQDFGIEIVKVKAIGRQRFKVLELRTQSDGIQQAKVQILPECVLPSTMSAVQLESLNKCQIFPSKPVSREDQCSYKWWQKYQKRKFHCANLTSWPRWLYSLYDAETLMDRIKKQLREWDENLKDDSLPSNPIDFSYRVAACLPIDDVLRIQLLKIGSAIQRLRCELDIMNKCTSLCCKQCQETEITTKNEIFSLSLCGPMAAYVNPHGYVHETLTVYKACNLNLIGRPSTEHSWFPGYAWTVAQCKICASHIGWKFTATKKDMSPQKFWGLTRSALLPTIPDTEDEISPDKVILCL
# Biological target: T1, CRBN, Q96SW2
# Assay: log2 fold change of degron read counts, EGFP-low vs EGFP+ sorted cells (limma voom), compound-induced degradation; higher = more compound-induced degradation of the degron-EGFP fusion; degrons are variants of IKZF1/3 zinc finger 2; compound dose not given here
# Conditions: Jurkat, 18 h
# [1] = compound: compound 19 (5-tert-butyl-thalidomide)
# [2] = compound: compound 22 (5-morpholino-thalidomide)
# [3] = compound: compound 33 (diphenyl IMiD analogue)
# 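Note: pooled lentiviral library of zinc finger degron-EGFP fusions in mCherry-positive Jurkat cells, FACS-sorted after compound exposure, with degron abundance counted by next-generation sequencing.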
Sequence,log2 fold change of degron read counts [1],log2 fold change of degron read counts [2],log2 fold change of degron read counts [3],log2 fold change of degron read counts (compound: thalidomide)
"FHCPQCGAWFTQKGNLLRHIKL [46F_47H_49P_50Q_52G_53A_54W_55F_67L_, Q9UKT9]",-1.82,-2.04,-1.61,-2.14
"FLCDICGAEFTQKGNLLRHIKL [46F_47L_49D_50I_52G_53A_54E_55F_67L_, Q9UKT9]",-0.631,-2.41,-1.1,-0.617
"FDCDQCGAYFTQKGNLLRHIKL [46F_47D_49D_50Q_52G_53A_54Y_55F_67L_, Q9UKT9]",-2.22,-2.78,-2.57,-2.51
"FACPICGANFTQKGNLLRHIKL [46F_47A_49P_50I_52G_53A_54N_55F_67L_, Q9UKT9]",3.04,1.85,1.61,1.07
"FICPICGANFTQKGNLLRHIKL [46F_47I_49P_50I_52G_53A_54N_55F_67L_, Q9UKT9]",-0.552,2.74,2.01,2.63
"FWCPICGANFTQKGNLLRHIKL [46F_47W_49P_50I_52G_53A_54N_55F_67L_, Q9UKT9]",2.99,3.64,1.91,1.51
"LTCEICGFGCTQKGNLLRHIKL [46L_47T_49E_50I_52G_53F_54G_55C_67L_, Q9UKT9]",0.777,1.03,0.337,1.18
"FHCPICGAYFTQKGNLLRHIKL [46F_47H_49P_50I_52G_53A_54Y_55F_67L_, Q9UKT9]",2.3,1.96,1.93,0.872
"FNCNQCGHKFTQKGNLLRHIKL [46F_47N_49N_50Q_52G_53H_54K_55F_67L_, Q9UKT9]",-2.94,-2.21,-2.62,-2.32
"FTCDVCGALFTQKGNLLRHIKL [46F_47T_49D_50V_52G_53A_54L_55F_67L_, Q9UKT9]",-1.7,-2.19,-1.1,-1.72
"FTCNVCGAAFTQKGNLLRHIKL [46F_47T_49N_50V_52G_53A_54A_55F_67L_, Q9UKT9]",0.179,1.08,1.44,1.29
"FSCEVCGAAFTQKGNLLRHIKL [46F_47S_49E_50V_52G_53A_54A_55F_67L_, Q9UKT9]",3.6,3.21,2.57,2.01
"FKCEVCGAAFTQKGNLLRHIKL [46F_47K_49E_50V_52G_53A_54A_55F_67L_, Q9UKT9]",2.13,-0.688,-1.68,0.479
"FTCEVCGAAFTQKGNLLRHIKL [46F_47T_49E_50V_52G_53A_54A_55F_67L_, Q9UKT9]",2.8,3.24,2.06,3.05
"FDCEVCGAAFTQKGNLLRHIKL [46F_47D_49E_50V_52G_53A_54A_55F_67L_, Q9UKT9]",2.09,0.14,0.426,1.14
"FTCPVCGAAFTQKGNLLRHIKL [46F_47T_49P_50V_52G_53A_54A_55F_67L_, Q9UKT9]",2.3,3.11,2.78,3
"LTCPICGFPCTQKGNLLRHIKL [46L_47T_49P_50I_52G_53F_54P_55C_67L_, Q9UKT9]",0.155,1.3,1.14,1.64
"FDCPICGHEFTQKGNLLRHIKL [46F_47D_49P_50I_52G_53H_54E_55F_67L_, Q9UKT9]",-3,-2.96,-2.14,-2.07
